This is part of a sample that, as a whole, favours compounds with a hit. Of some 79,000 tested, about 15% had one in any assay. No stated cut-off is given here; in the data, active means growth inhibition above about 70%; inactive means the rest.
Assays:
[1] = NCI Yeast Anticancer Drug Screen. Data for the rad50 strain (AID 155);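 further: 0% = growth of vehicle-only cultures of the same strain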; conditions: S. cerevisiae rad50 strain growth inhibition; at 50.0 µM; stronger effect = higher value
In short: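 DNA repair mutant yeast, compound exposure, growth read-out; inhibition is taken relative to vehicle.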

[2] = NCI Yeast Anticancer Drug Screen. Data for the mec2-1 strain (AID 157); conditions: S. cerevisiae mec2-1 strain, at 50.0 µM, stronger effect = higher value
In short: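 Yeast mec2-1 mutant treated with compound. Readout: growth inhibition vs vehicle controls.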

[3] = NCI Yeast Anticancer Drug Screen. Data for the sgs1 mgt1 strain (AID 161);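 further: 0% = growth of cultures given vehicle only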; conditions: S. cerevisiae sgs1 mgt1 strain, at 50.0 µM, stronger effect = higher value
In short: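 Mutant yeast exposed to compound; growth scored against vehicle-only wells.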

[4] = NCI Yeast Anticancer Drug Screen. Data for the cln2 rad14 strain (AID 165);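 further: 0% = growth equal to vehicle treated cultures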; conditions: S. cerevisiae cln2 rad14 strain, at 50.0 µM, stronger effect = higher value
In short: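 cln2 rad14 yeast strain; compound exposure; growth inhibition read vs vehicle controls.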

[5] = NCI Yeast Anticancer Drug Screen. Data for the mlh1 rad18 strain (AID 175); conditions: S. cerevisiae mlh1 rad18 strain growth inhibition; at 50.0 µM; stronger effect = higher value
In short: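 Yeast w/ defined DNA-repair lesions; compound exposure; growth vs vehicle controls → % inhibition.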

[6] = NCI Yeast Anticancer Drug Screen. Data for the bub3 strain (AID 167); conditions: S. cerevisiae bub3 mutant strain, at 50.0 µM, stronger effect = higher value
In short: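 In this screen, a yeast mutant lacking normal mitotic checkpoint function is challenged with compound. Relative growth versus vehicle gives the inhibition value.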

Measured: growth inhibition

O=C1NC(=O)[C@H]2C3C=CC([C@@H]12)[C@@H]1C(=O)NC(=O)[C@H]31
inactive: [1] 41.7% | [2] 21.8% | [3] -22.1% | [4] 7.8% | [5] -47.6%

Cc1ccc(N=Cc2ccc(C(N)=S)cc2)cc1
inactive: [1] 7.05% | [2] 21.3% | [3] 1.45% | [6] 18.8% | [5] 24%

CCOC(=O)COc1cc(C)c2ccc(=O)oc2c1
inactive: [1] 3.9% | [2] -1.35% | [3] 10.8% | [6] 6.4% | [5] 29.1%

CC(=O)n1cc(CC(C)O)c(=O)[nH]c1=O (stereo not given)
inactive: [1] -2.45% | [2] -21% | [3] -16.2% | [6] -13.2% | [5] -28.1%

C(=Nc1ccc2ccccc2c1)c1cccs1
inactive: [1] 1.6% | [2] -3.2% | [3] 12.6% | [6] 5.1% | [5] -0.6%

Nc1ccc(/C(=N\O)c2ccccc2)cc1
inactive: [1] 19.6% | [2] 13.9% | [3] 23.9% | [6] -2.6% | [5] 10.1%

Cc1ccc(C(=O)/C=C/c2ccco2)cc1
inactive: [1] 49% | [2] 33.6% | [3] 46% | [6] 34.5% | [5] 61.3%

Cc1cc(=O)oc2c(C)c(O)ccc12
inactive: [1] 0% | [2] -16.5% | [3] -3.15% | [6] -16.6% | [5] 16.4%

C/C(=C\c1ccc(F)cc1)C(=O)O
inactive: [1] 20.2% | [2] -0.95% | [3] 0% | [6] 14.9% | [5] 13.8%

COc1nc(NC2OC(CO)C(O)C(O)C2O)c(/C=N/O)c(=O)n1C (stereo not given)
inactive: [1] 4.55% | [2] 2.25% | [3] -6.35% | [6] 7.85% | [5] 4.45%

O=C(O)CNC1CCCC1
inactive: [1] -1.3% | [2] 3.65% | [3] 4.35% | [6] 4.95% | [5] -15.1%

Cc1ccc(C(=O)c2ccccc2Cc2cccc3ccccc23)c(C)c1
inactive: [1] 4.35% | [2] 6.6% | [3] 1.2% | [6] 12.6% | [5] -14.5%

O=C(CCNC(=O)OCc1ccccc1)NC(Cc1ccccc1)C(=O)OCc1ccccc1 (stereo not given)
inactive: [1] -0.9% | [2] -14.2% | [3] 4.55% | [6] 2.4% | [5] 7.65%

O=S(=O)(O)O.[NH-]CC1(C[NH-])CCCCC1.[Pt+2]
inactive: [1] -13% | [2] 17.9% | [3] -3.15% | [6] -28.6% | [5] -46.4%

COc1ccc(N=Nc2c(C)nn(C(=O)c3ccncc3)c2C)cc1
inactive: [1] -21.9% | [2] -3.75% | [3] 13.4% | [6] 11.4% | [5] -10.1%

CCS(=O)CCC(N)C(=O)O (stereo not given)
inactive: [1] -9.7% | [2] -20.1% | [3] 1.65% | [6] 5.7% | [5] -3.6%

N#Cc1cnsc1
inactive: [1] -4.15% | [2] 2.65% | [3] 4.75% | [6] 12.4% | [5] -26.8%

CCOc1c(N=Nc2ccccc2)c(C)nn1C(N)=S
inactive: [1] -55.9% | [2] -24.6% | [3] 9.95% | [6] 0.4% | [5] 3.4%

N#C/C(N)=C(\C#N)NC=NCCO
inactive: [1] 5.35% | [2] 7.75% | [3] 13.2% | [6] 10.6% | [5] -37.8%

CC(=O)c1nc2ccccc2n1CC(=O)c1ccc([N+](=O)[O-])cc1
inactive: [1] -0.65% | [2] 8.7% | [3] 6.2% | [6] 3.45% | [5] -8.1%

CCC/C(=N/O)C(=O)OCC
inactive: [1] -3.4% | [2] 14.9% | [3] 6.4% | [4] 6.25% | [5] -4.6%

CC1=NC(=O)C(C)(c2ccccc2)N1CCc1ccccc1 (stereo not given)
inactive: [1] -0.05% | [2] 8.4% | [3] -8.75% | [6] -10.6% | [5] -28.6%

N#C/C(=C\c1ccc(F)cc1)C(=O)O
inactive: [1] 13.2% | [2] 0.8% | [3] -7.9% | [6] 8.5% | [5] 18.4%

CC1(C)CC(OP(=O)(c2ccccc2)c2ccccc2)CC(C)(C)N1O
inactive: [1] 5.25% | [2] 12.8% | [3] -6.3% | [6] 13.3% | [5] 11.2%

OC1(Cl)c2cccc3cccc(c23)C1(O)Cl (stereo not given)
inactive: [1] -0.8% | [2] 5.8% | [3] 2.6% | [6] 0.25% | [5] -14.1%

OCCNCN(CNCCO)c1nc(N(CNCCO)CNCCO)nc(N(CNCCO)CNCCO)n1
inactive: [1] 55.6% | [2] 19.7% | [3] 32.6% | [6] 2.8% | [5] 12.4%

N#Cc1ncn(CCO)c1N
inactive: [1] 8.7% | [2] -22.4% | [3] 3.3% | [6] -3.95% | [5] -43.5%

N#CCc1nc(-c2ccccc2)n[nH]1
inactive: [1] 11.2% | [2] 4.55% | [3] 13.1% | [6] 4.5% | [5] 11.7%

COc1ccc(OC)c(C(=O)CCCCCCCCC(=O)c2cc(OC)ccc2OC)c1
inactive: [1] 27.2% | [2] 8% | [3] 3.85% | [6] -3.95% | [5] 7.25%

COc1ccc(C2SC(N)=Nc3c2c(C)nn3C(=O)c2ccccc2O)cc1 (stereo not given)
inactive: [1] 15.9% | [2] 10.1% | [3] 40.5% | [6] 49.1% | [5] 29.4%

CCC(=O)c1ccc(OC(=O)Nc2ccc(Cl)cc2[N+](=O)[O-])cc1
inactive: [1] 2.25% | [2] 42.8% | [3] 38.5% | [6] 26.2% | [5] -124%

CCCCCCCCCCCCCCC/C=C\C(=O)O
inactive: [1] 15.2% | [2] -5.8% | [3] -3.4% | [6] 9.45% | [5] 1.4%

O=C(Nc1ccc(Cl)cc1)Nc1nnc2nc(C3(c4nc5nnc(NC(=O)Nc6ccc(Cl)cc6)n5[nH]c4=O)Cc4ccccc4C3=O)c(=O)[nH]n12
inactive: [1] 29.5% | [2] -1.6% | [4] 12.9% | [6] 8.75% | [5] 2.3%

Cn1nnnc1CC(=O)O
inactive: [1] 1.3% | [2] -12.9% | [4] -22.8% | [6] -2.05% | [5] -12.5%

Nc1c(S(=O)(=O)O)cc(Nc2cccc(S(N)(=O)=O)c2)c2c1C(=O)c1ccccc1C2=O
inactive: [1] 5.05% | [2] 1.1% | [4] -7.65% | [6] -17.1% | [5] 24.6%

O=[N+]([O-])c1c(Nc2ccccc2)ncnc1Nc1ccccc1
inactive: [1] -33.9% | [2] -15.9% | [4] 3.45% | [6] -10.6% | [5] 1.05%

C1CCN(/N=N/c2nn[nH]n2)CC1
inactive: [1] -2.3% | [2] 6.55% | [4] -23% | [6] 3.9% | [5] -0.7%

COc1cc(C2C(C(C)=O)=C(C)Oc3cc4c(cc32)OCO4)cc(OC)c1O (stereo not given)
inactive: [1] 21.1% | [2] 2.5% | [4] 4.15% | [6] 10.1% | [5] 35.5%

C=CCOC(=O)CCC(CCC(=O)OCC=C)C(C)=O
inactive: [1] -25.4% | [2] -19.4% | [4] -9.6% | [6] 4.1% | [5] -11.5%

CCN(CC)CCOC1(Cc2ccccn2)CCCCC1
inactive: [1] 1.2% | [2] 15.2% | [4] 21.3% | [6] -0.4% | [5] -9.75%

CCCCCC(=O)C(C)(c1nc2nnc(NC(=O)Nc3ccc(Cl)cc3)n2[nH]c1=O)c1nc2nnc(NC(=O)Nc3ccc(Cl)cc3)n2[nH]c1=O
inactive: [1] -42.8% | [2] -21.6% | [4] -45% | [6] -38.8% | [5] -32.5%

Cc1cc(N)c(C)c2ccncc12
inactive: [1] -11.4% | [2] 0% | [4] -15.2% | [6] 24.2% | [5] 2.75%

O=C(CC(c1ccccc1)N1CCCCC1)OC(c1ccccc1)c1ccc(Br)cc1 (stereo not given)
inactive: [1] 12.9% | [2] 4.05% | [4] 7.95% | [6] 6.4% | [5] 2.8%

COc1cc2c[n+]3ccc4ccccc4c3c(N)c2cc1OC
inactive: [1] 16% | [2] -8.2% | [4] 15.8% | [6] 5.9% | [5] -4.85%

CN(C)S(=O)(=O)c1ccc(N)c([N+](=O)[O-])c1
inactive: [1] -0.2% | [2] 10.7% | [4] -5.05% | [6] 7.55% | [5] 14.3%

CCCC(=O)N(CC)CC
inactive: [1] 11.2% | [2] -8.6% | [4] -15% | [6] 0% | [5] -20.9%

O=C(O)c1cc(O)c(C(=O)O)cc1O
inactive: [1] -3.2% | [2] -9.15% | [4] -15.2% | [6] -3.25% | [5] 0.3%

CCS1=C2C(=O)CC(C)(C)CC2=Nc2ccccc21 (stereo not given)
inactive: [1] 7.2% | [2] -0.15% | [4] -8.05% | [6] 17.9% | [5] -31.1%

Source: PubChem BioAssay (NCI)
